Test results taken from the supplement of paper PMC7156485.
Several values for one entry are separate records, joined by “and”; a condition that tells them apart may be missing. Equal values may be shown once.

Test system: TDF
Test: H1.0 immunofluorescence intensity relative to DMSO (% of DMSO); higher = stronger H1.0 induction, active = 120 or more
Conditions: concentration: 10 µM; 24 h
In short: (§1)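 Cells were seeded at 800 per well in 384-well plates with RPMI containing 10% FBS; both HCC1569 and TDF lines were used. Compounds were added at 10 µM for 24 h at 37 °C, in triplicate, before fixation in 3.7% formaldehyde and staining with a rabbit anti-H1.0 antibody, an AlexaFluor 647 secondary and DAPI. H1.0 nuclear intensity or cell number is reported as percent of the plate control using the median of replicates, and HCC1569 values were smoothed for positional effects.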
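Also: TDF is a line of transformed human dermal fibroblasts of mesenchymal origin.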

H1.0 immunofluorescence intensity, active:
O=C1c2ccccc2-[n+]2ccc3c([nH]c4ccccc43)c21.[Cl-] [Fascaplysin, Synthetic] 182

H1.0 immunofluorescence intensity, inactive:
CC1CN(c2c(F)c(N)c3c(=O)c(C(=O)O)cn(C4CC4)c3c2F)CC(C)N1 (stereo not drawn) [Sparfloxacin] 95.6
CC(C)C(CO)Nc1nc(Nc2cc(N)cc(Cl)c2)c2ncn(C(C)C)c2n1 (stereo not drawn) [Aminopurvalanol A] 97.4
CC(NC(CCc1ccccc1)C(=O)O)C(=O)N1CCCC1C(=O)O (stereo not drawn) [Enalaprilat] 104
COC(=O)C1=C(C)NC(C)=C(C(=O)OCC(C)C)C1c1ccccc1[N+](=O)[O-] (stereo not drawn) [Nisoldipine] 89.9
Nc1ncnc2c1ncn2C1CCCC1 [9-cyclopentyladenine] 95.1

Test system: HCC1569
Test: H1.0 immunofluorescence intensity relative to DMSO (% of DMSO); higher = stronger H1.0 induction, active = 140 or more
Conditions: concentration: 10 µM; 24 h
In short: as §1

H1.0 immunofluorescence intensity, active:
CN1CC(O)C(O)C(O)C1CO (stereo not drawn) [N-Methyl-1-deoxynojirimycin] 185

H1.0 immunofluorescence intensity, inactive:
Clc1ccc(COC(Cn2ccnc2)c2ccc(Cl)cc2Cl)c(Cl)c1 (stereo not drawn) [Miconazole] 114
CN1CCC(c2c(O)cc(O)c3c(=O)cc(-c4ccccc4Cl)oc23)C(O)C1 (stereo not drawn) [Alvocidib] 111
CC1=CCC2(C)CCC(O)(C(C)C)C2C(OC(=O)c2ccc(O)cc2)C1 (stereo not drawn) [Ferutinin] 107
O=C(O)C=Cc1ccc(O)c(O)c1 [Caffeic Acid] 84.5
O=C(O)c1cc(O)ccc1O [Gentisic acid] 93.5
COc1ccc(-c2cnc3c(-c4ccsc4)cnn3c2)cc1 [VEGF Receptor 2 Kinase Inhibitor IV] 109
Nc1c2c(nc3ccccc13)CCCC2 [Tacrine] 109
Cc1cc(Cc2cc(C)cc(C(C)(C)C)c2O)c(O)c(C(C)(C)C)c1 90.7 and 88.8
CC1(C)CCCC(C)(C2CCC3(C)C2C(O)CC2C4(C)CCC(O)C(C)(C)C4CCC23C)O1 (stereo not drawn) [Panaxadiol] 93.6
Oc1cc(O)cc(/C=C/c2ccc(Br)cc2)c1 [5-[(E)-2-(4-bromophenyl)ethenyl]-1,3-benzenediol] 127
O=C(O)CCCC=CCC1C(O)CC(O)C1C=CC(O)COc1cccc(C(F)(F)F)c1 (stereo not drawn) [Fluprostenol] 97.4
CCOC(=O)C=C(C)C=CC=C(C)C=Cc1c(C)cc(OC)c(C)c1C [Etretinate] 115
CCC(=O)OC1(C(=O)CCl)C(C)CC2C3CCC4=CC(=O)C=CC4(C)C3(F)C(O)CC21C (stereo not drawn) [Clobetasol Propionate] 100
NC(=O)c1ncn(C2OC(CO)C(O)C2O)c1O (stereo not drawn) [Mizoribine] 89.3
CCCCCCCCCCCCCCCC(=O)NCC(COP(=O)([O-])OCC[N+](C)(C)C)OCC (racemic) [rac-2-Ethoxy-3-hexadecanamido-1-propylphosphocholine] 104
O=c1c(O)c(-c2ccc(O)cc2O)oc2cc(O)cc(O)c12 [Morin] 98.5
CCCCCC(O)C=CC1C(O)CC2OC(=CCCCC(=O)[O-])CC21.[Na+] (stereo not drawn) [Prostaglandin I2 Na] 98.3
Cc1c[nH]c(C=C2C(=O)Nc3ccccc32)c1CCC(=O)O 103
Oc1cc2c(cc1O)C(c1ccccc1)CNCC2 (racemic) 93.5
COC(=O)C(c1ccccc1Cl)N1CCc2sccc2C1 (stereo not drawn) [Clopidogrel] 107
CCCCCCCCC#CCC#CCC#CCCCC(=O)O [5,8,11-Eicosatriynoic acid] 98.5
CC(C)C[C@H](NC(=O)C(O)[C@H](N)Cc1ccc([N+](=O)[O-])cc1)C(=O)O.Cl (stereo partly drawn) 93.9
O=c1c(O)c(-c2ccc(O)cc2)oc2cc(O)cc(O)c12 [Kaempferol] 115
NC(N)=NC(=O)c1nc(Cl)c(N)nc1N [Amiloride] 102
CC1=NN(c2ccccc2)C(=O)C1 97.6
CC1(C)CCC=[N+]1[O-] [5,5-Dimethyl-1-pyrroline-N-oxide] 99.5
